Screening results: PubChem BioAssay, several laboratories
This is a sample that favours compounds with a hit; in the whole collection about 2.6% have one here.
Mcl-1 Bim block – inhibitors of Bim peptide binding to Mcl-1, primary screen, biochemical, bead-based flow cytometry, multiplex. Induced myeloid leukemia cell differentiation protein Mcl-1 (Homo sapiens), Q07820. Bim peptide-Mcl-1 binding. inhibition, % at 10 µM. actives 0.1% (n = 190,000); in the data active = inhibition above about 40%
Target sequence (Q07820 whole entry, looked up): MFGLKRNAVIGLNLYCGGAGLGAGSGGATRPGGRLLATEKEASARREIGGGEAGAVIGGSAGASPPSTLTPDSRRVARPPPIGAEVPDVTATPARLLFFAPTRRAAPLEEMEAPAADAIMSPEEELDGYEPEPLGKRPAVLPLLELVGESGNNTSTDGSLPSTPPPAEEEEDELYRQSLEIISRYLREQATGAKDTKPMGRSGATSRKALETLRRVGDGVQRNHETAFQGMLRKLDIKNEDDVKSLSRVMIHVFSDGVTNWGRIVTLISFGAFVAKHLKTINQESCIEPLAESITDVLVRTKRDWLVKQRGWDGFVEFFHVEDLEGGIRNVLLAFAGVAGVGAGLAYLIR
Mcl1-Noxa inh – Mcl-1/Noxa binding inhibitors, primary screen, biochemical, TR-FRET, 1536-well. Induced myeloid leukemia cell differentiation protein Mcl-1 (Homo sapiens), Q07820. TR-FRET Mcl-1/Noxa peptide binding, 2 h. inhibition, % at 21.7 µM. actives 1.5% (n = 220,000);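 active = compounds that cut the protein-peptide binding signal by more than 50% relative to plate controls in a single-dose test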;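 note: His-tagged Mcl-1 with rhodamine Noxa BH3 peptide and terbium anti-His antibody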
14-3-3 Bad PPI – inhibitors of 14-3-3 zeta/Bad binding, primary screen, biochemical, TR-FRET, bovine 14-3-3 zeta. AID 781, 2007. inhibition, % at 21.7 µM. TR-FRET 14-3-3zeta/Dy647-pBad peptide displacement, 1 h. 14-3-3 protein zeta/delta (Bos taurus), P63103. actives 0.71% (n = 220,000);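 active = inhibition above about 70%, limit read from the data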
Target sequence (P63103 whole entry, looked up): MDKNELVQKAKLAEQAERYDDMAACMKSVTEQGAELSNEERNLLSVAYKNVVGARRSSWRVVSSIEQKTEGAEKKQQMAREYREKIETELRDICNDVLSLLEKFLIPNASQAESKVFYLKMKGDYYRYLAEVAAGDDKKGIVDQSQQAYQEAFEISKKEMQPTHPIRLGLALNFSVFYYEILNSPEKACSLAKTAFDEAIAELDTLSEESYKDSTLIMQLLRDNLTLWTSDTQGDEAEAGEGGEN
eIF4E-4G inh – eIF4E–eIF4G protein interaction inhibitors, primary screen, biochemical, uHTS, TR-FRET, eIF4GI fragment | actives 0.37% (n = 220,000) | AID 782, 2007 | inhibition, % at 21.7 µM | TR-FRET eIF4E-eIF4GI(517-606) binding, 2 h | Eukaryotic translation initiation factor 4E (Mus musculus) + Eukaryotic translation …;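 active = inhibition above about 30%, limit read from the data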
MCL1-BIM inh – inhibitors of MCL1 binding to BIM-BH3, primary screen, biochemical, fluorescence polarization. Induced myeloid leukemia cell differentiation protein Mcl-1 (Homo sapiens), Q07820. GST-MCL1 / FITC-Bim-BH3 fluorescence polarization. inhibition, % at 10.9 µM. actives 0.68% (n = 320,000);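 active = inhibition above the mean inhibition of all tested compounds plus 3 SD, set per campaign, cut at about 40% in these data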;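 note: higher means more loss of mP so more displacement of Bim peptide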
Mcl1-Bid inh – Mcl-1/Bid binding inhibitors, primary screen, biochemical, TR-FRET, 1536-well; TR-FRET Mcl-1/Bid-Dy647 peptide binding; inhibition, % at 21.7 µM; actives 0.97% (n = 220,000);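 active = compounds that cut the binding signal by more than half at the single screening dose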;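 note: His-tagged Mcl-1 with europium anti-His antibody binding Bid BH3 peptide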
Of the large screens only hits and unclear results are named; the others gave an inactive call; [ ] = dose if it differs, or a comment.

O=C(O)c1cccc(N/N=C/C2=C(Cl)c3cc(Cl)ccc3SC2)c1	Mcl1-Noxa inh 103, Mcl1-Bid inh 89 (no result: MCL1-BIM inh)
CC1=CC2=NC(=O)/C(=C\c3cccn3CCOc3ccccc3C)C(=N)N2O1	none
CC(O)CNCCOc1ccccc1OCc1ccccc1 (configuration not stated)	none
COC(=O)c1ccc(CSc2n[nH]c(=S)s2)o1	eIF4E-4G inh 33.0
C/C(=N/NC(=O)C1COc2ccccc2O1)c1ccc(Br)s1 (configuration not stated)	eIF4E-4G inh 98 (no result: Mcl-1 Bim block)
COC(=O)[C@@]1(Cc2ccc(F)cc2)[C@H]2c3cc(C(=O)N4CCCC4)n(CCc4ccc(O)c(O)c4)c3C[C@H]2CN1C(=O)c1ccccc1	Mcl1-Noxa inh 65
O=c1c(Cl)c(N/N=C/c2ccc(Br)cc2)cnn1-c1ccccc1	Mcl1-Noxa inh 51.6, Mcl1-Bid inh 63.4
CC1=C(C(=O)Nc2ccccc2)C(c2sccc2C)n2nnnc2N1 (configuration not stated)	none (no result: MCL1-BIM inh)
Oc1[nH]c2ccccc2c1N=Nc1nc2ccccc2s1	Mcl1-Noxa inh 84, Mcl1-Bid inh 59
O=C1c2ccc([N+](=O)[O-])cc2NC(c2ccco2)N1/N=C/c1ccco1 (configuration not stated)	Mcl1-Noxa inh 84 (no result: Mcl-1 Bim block)
O=C(COc1ccc(/C=N/NC(=O)c2cc3ccccc3o2)cc1Cl)Nc1ccccc1	14-3-3 Bad PPI 79.0, Mcl1-Bid inh 83.6
CCC(CC)c1nnc(NC(=O)COc2ccc3c(C)cc(=O)oc3c2)s1	none
Cn1cnnc1SCC(=O)Nc1cccc(S(=O)(=O)N2CCCCCC2)c1	none
CCC(=O)c1c[nH]c(C(=O)NCc2cccnc2)c1	14-3-3 Bad PPI 80
CCN(CC)C(=O)C1CCCN(Cc2cccc(F)c2)C1 (configuration not stated)	Mcl1-Bid inh 64
c1ccc2c(CCNc3ncnc4nc[nH]c34)cccc2c1	none
COC(=O)c1sc(N2C(=O)c3oc4ccccc4c(=O)c3C2c2cccc(O)c2)nc1C (configuration not stated)	Mcl1-Bid inh 58 (no result: Mcl-1 Bim block)
Cc1cc[n+](Cc2ccccc2)c(N)c1	none (no result: Mcl-1 Bim block, Mcl1-Noxa inh, 14-3-3 Bad PPI, eIF4E-4G inh, Mcl1-Bid inh)
CCCOc1ccc(C2C3=C(Nc4nc(N)[nH]c(=O)c42)c2ccccc2C3=O)cc1 (configuration not stated)	none (no result: Mcl-1 Bim block)
Cc1onc(-c2c(Cl)cccc2Cl)c1C(N)=S	Mcl1-Bid inh 50.9
O=C1/C(=C\c2ccco2)SC(=S)N1C1CCCCC1	none (no result: Mcl-1 Bim block, Mcl1-Noxa inh, 14-3-3 Bad PPI, eIF4E-4G inh, Mcl1-Bid inh)
Cn1c(-[n+]2c(-c3ccccc3)cc(-c3ccccc3)cc2-c2ccccc2)nc2cc([N+](=O)[O-])ccc21	Mcl1-Noxa inh 64.2
O=C(N/N=C/c1ccc(O)cc1O)c1ccc(CN2C(=O)c3cccc4cccc2c34)cc1	Mcl1-Noxa inh 78
O=c1[nH]c2ccccc2c(O)c1-c1cc2ccccc2oc1=O	none
Cc1nnc2ccc(-c3ccc(NC(=O)Cc4cccs4)cc3)nn12	Mcl1-Noxa inh 68 (no result: Mcl-1 Bim block)
N=C(N)c1ccc(/C=C/c2ccc(C(=N)N)cc2O)cc1	Mcl1-Noxa inh 66 (no result: Mcl-1 Bim block)
Cc1[nH]nc(-c2ccc(OCc3cnn(-c4ccccc4)c3)cc2O)c1Oc1ccccc1F	Mcl1-Bid inh 59
COc1cc(CNCc2ccc(SC)cc2)cc(OC)c1	Mcl1-Bid inh 50.7
COc1cc2cc(C(=O)Nc3ccc4c(c3)OCCO4)[nH]c2cc1OC	none (no result: Mcl-1 Bim block, Mcl1-Noxa inh, 14-3-3 Bad PPI, eIF4E-4G inh, Mcl1-Bid inh)
Cc1ccc(CSc2nnc(SCC(=O)N/N=C/c3c[nH]c4ccccc34)s2)cc1	Mcl1-Noxa inh 76, 14-3-3 Bad PPI 95, Mcl1-Bid inh 90 (no result: MCL1-BIM inh)
Cc1ncc2c(c1OC(=O)c1ccccc1)COC(C)(C)OC2	none
Cc1nc2cc(N3CCCCC3)c(NC(=O)c3ccncc3)cc2c(=O)n1Cc1ccc(Cl)cc1	Mcl1-Bid inh 57
C#CCOCCOCCOCCNc1nc(N2CCN(C(=O)[C@H](CCC(=O)O)n3cc(C(N)CC(C)C)nn3)CC2)nc(N2CCN(C(=O)[C@H](CCC(=O)O)n3cc(C(N)[C@H](C)CC)nn3)CC2)n1 (some centres not stated)	Mcl1-Bid inh 76
CC(C)c1ccc(CN2CCC(C(=O)NCc3cccnc3)CC2)cc1	14-3-3 Bad PPI 74, eIF4E-4G inh 75
Cc1nnc(NC(=O)COc2ccc3c(C)cc(=O)oc3c2)s1	Mcl1-Noxa inh 79
CNc1cnn(-c2ccccc2)c(=O)c1Cl	none
CN(C)CCCN=Cc1c(O)n(Cc2ccc3c(c2)OCO3)c(=O)c2ccccc12	none
Cc1cccc(N(C)S(=O)(=O)c2c[nH]c3ccc([N+](=O)[O-])cc23)c1	none (no result: Mcl-1 Bim block, Mcl1-Noxa inh, 14-3-3 Bad PPI, eIF4E-4G inh, Mcl1-Bid inh)
CC1CCCC(C)N1CCNC(=O)C1CCN(S(=O)(=O)N2CCCCC2)CC1 (configuration not stated)	Mcl1-Bid inh 101.8
O=C(O)C(Cc1ccccc1)N1C(=O)/C(=C/C=C/c2ccco2)SC1=S (configuration not stated)	Mcl1-Noxa inh 102, 14-3-3 Bad PPI 95, eIF4E-4G inh 53, Mcl1-Bid inh 98 (no result: Mcl-1 Bim block, MCL1-BIM inh)
CCOC(=O)c1c(NC(=O)CSc2nnc(-c3ccccc3)n2CC)sc(C(C)=O)c1C	none
CCN(c1ccccc1)S(=O)(=O)c1cc(C(=O)O)ccc1C	none
CCc1ccc(OCC(=O)c2c(O)c3ccccc3oc2=O)cc1	none
Cc1nc2cc(N3CCN(C)CC3)c(NC(=O)Cc3ccccc3)cc2c(=O)n1Cc1ccccc1	none
COc1ccc(-c2nnn(CC(=O)N3CCOCC3)n2)cc1	none
CN1C(=O)/C(=C/c2ccccc2OCc2cccc(F)c2)NC1=S	Mcl1-Bid inh 77.7
Cc1ccccc1OCCCC(=O)Nc1ccc(N2CCOCC2)cc1	Mcl1-Noxa inh 51
O=C(CSc1ccsc1[N+](=O)[O-])Nc1cc(F)ccc1F	Mcl1-Noxa inh 104, 14-3-3 Bad PPI 83, eIF4E-4G inh 50 (no result: MCL1-BIM inh)
N#Cc1ccc(N=c2ssnc2Cl)cc1	none
Cc1ccc2oc(Nc3nc(-c4ccccc4)cc(=O)[nH]3)nc2c1	14-3-3 Bad PPI 87.9 (no result: MCL1-BIM inh)
CCOC(=O)C1=C(C)N(C)C(=O)NC1c1cc2c(cc1[N+](=O)[O-])OCO2 (configuration not stated)	Mcl1-Noxa inh 50.9
Cc1ccc(C(CC(=O)O)NC(=O)c2ccc(S(=O)(=O)N3CC(C)OC(C)C3)cc2)cc1 (configuration not stated)	none (no result: Mcl-1 Bim block, Mcl1-Noxa inh, 14-3-3 Bad PPI, eIF4E-4G inh, Mcl1-Bid inh)
O=C(Cc1ccc(F)cc1)N/N=C/c1ccncc1	none
O=C(NN1C(=O)/C(=C/C=C/c2ccco2)SC1=S)c1ccccc1O	Mcl1-Noxa inh 101, 14-3-3 Bad PPI 75, eIF4E-4G inh 36, Mcl1-Bid inh 60 (no result: Mcl-1 Bim block)
Cc1cc(NC2CCCCC2)nc(-c2ccccc2O)n1	Mcl1-Bid inh 52
CC(C)OC(=O)c1cc(=O)[nH]c2ccccc12	none
